Measurements: PubChem BioAssay (NCI)
Where “and” joins values, the source holds several entries; their conditions need not be identical. Equal entries are not always repeated. This is part of a sample that, as a whole, favours compounds with a hit. Of some 83,000 tested, about 20% had one in any assay.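 Interpretation: 100, growth as untreated; towards 0, rising growth inhibition; 0, no net growth; 0 to -100, cell death. Compounds scoring below 10 were considered active.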 Calls of active or inactive are those of the source.

These compounds were tested on MDA-MB-468 breast (assay: NCI-60 one-dose screen, 48 h (100 = growth as untreated, 0 = no growth, -100 = all killed)). Details: 10 µM unless noted.

Question: `ClC(Cl)c1nc(-c2ccccc2)n2nc(-c3ccccc3)cc2n1` was tested. Which growth did it give?
Answer: Its growth is -52.3% (active).

Question: `CCCCNc1nnc2n(Cc3ccccc3)c(=O)c3c4c(sc3n12)CCCC4` was tested. Which growth did it give?
Answer: Its growth is 34.7% (inactive).

Question: How did the growth turn out when `CN1CCN(c2cc(F)c(NC3=C(Cl)C(=O)c4ncccc4C3=O)c(F)c2)CC1` was run?
Answer: Its growth is -73.9% (active).

Question: How did the growth turn out when `NC(=O)c1c(NC(=O)c2ccccc2)sc2c1CCC(=O)C2` was run?
Answer: The growth was -5.34% (active).

Question: With `Cn1nc(Nc2ccccc2)c(C(=O)NN)c1N` as the compound, how does the growth read?
Answer: Its growth is 100% (inactive).

Question: For `O=C(CCc1nnc(Cn2ccnc2)o1)c1nc2ccccc2[nH]1`, which growth is on record?
Answer: The growth was 108% (inactive).

Question: With `Nc1nonc1-c1nc2ccccc2n1CC(=O)Nc1ccc2c(c1)COC2=O` as the compound, how does the growth read?
Answer: The growth was 26.2% (inactive).

Question: How did the growth turn out when `CCCCCC(=O)OCc1ccccc1` was run?
Answer: The growth was 97.3% (inactive).

Question: For `COc1ccc(CC(C#N)c2ccc(Cl)cc2)cc1` (centres undefined), which growth is on record?
Answer: The growth was 24% (inactive).

Question: With `NC(=O)/C=C/C(=O)c1c(Cl)cccc1Cl` as the compound, how does the growth read?
Answer: Its growth is -83.5% (active).

Question: For `Oc1nc(NCCc2ccccc2)sc1/C=C1\C=Nc2ncccc21`, which growth is on record?
Answer: Its growth is -2.06% (active) and -14.5% (active).

Question: Which growth does the source give for `Oc1[nH]c2cc(Cl)ccc2c1/C=c1/ccc2c(c1)N=C(c1cc(F)cc(F)c1)N=2` here?
Answer: Its growth is -19.6% (active).

Question: For `O=c1c2c(c(=O)n1O)c1c3ccc[nH]c3nc1c1nc3[nH]cccc3c12`, which growth is on record?
Answer: Its growth is 64% (inactive).

Question: With `Cc1nc2cc(Nc3nc(Nc4ccc(F)cc4)nc(N4CCCC4)n3)ccc2n1Cc1ccccc1` as the compound, how does the growth read?
Answer: The growth was -63.3% (active).

Question: Which growth does the source give for `O=C(Nc1ccc(CN2CCOCC2)cc1)c1[nH]ncc1Nc1ncnc2sccc12` here?
Answer: Its growth is -25.6% (active).

Question: How did the growth turn out when `COc1cc(-c2nc(SCCC(C)C)nc(N3CCOCC3)c2C#N)cc(OC)c1OC` was run?
Answer: The growth was 98.2% (inactive).

Question: For `CCCC(=O)NC(c1ccc2c(c1)OC(F)(F)O2)c1cc(C)c2cccnc2c1O` (centres undefined), which growth is on record?
Answer: Its growth is -14.7% (active).

Question: With `CCNC(=S)n1nc(SC)c(C(=O)OCC)c1N` as the compound, how does the growth read?
Answer: The growth was 114% (inactive).

Question: Which growth does the source give for `O=S(=O)(NCCCNc1nccc(-c2c(-c3ccc(F)cc3)nc3sccn23)n1)c1ccc(F)cc1` here?
Answer: The growth was 50.5% (inactive).

Question: `Cc1cc(N(CCCNc2ccnc3cc(Cl)ccc23)Cc2ccc3c(c2)OCO3)nc(N2CCCCC2)n1` was tested. Which growth did it give?
Answer: The growth was -45.2% (active).

Question: With `C[C@@H](Nc1c(C#N)cnc2ccc(-c3cnc(Cl)c(NS(C)(=O)=O)c3)cc12)c1ccccc1` as the compound, how does the growth read?
Answer: Its growth is -36% (active).

Question: `O=C(Nc1ccc2c(O)cc(S(=O)(=O)O)cc2c1)c1ccc([N+](=O)[O-])cc1` was tested. Which growth did it give?
Answer: The growth was 95.4% (inactive).

Question: Which growth does the source give for `Cc1ncc(C#N)c(N)n1` here?
Answer: The growth was 89.3% (inactive).

Question: `O=C(Nc1ccccc1C(F)(F)F)C1=NCCCCN1` was tested. Which growth did it give?
Answer: The growth was 94.8% (inactive).

Question: How did the growth turn out when `O=C1c2c[n+](Cc3ccccc3)ccc2-c2nc3ccccc3c3ccnc1c23` was run?
Answer: Its growth is -59.2% (active).

Question: `COc1ccc(-c2cc(-c3nnc(SCC(=O)Nc4ccc(C(C)=O)cc4)n3-c3ccccc3)c3ccccc3n2)cc1OC` was tested. Which growth did it give?
Answer: Its growth is 111% (inactive).

Question: For `O=C(/C(=C/c1ccccc1)CN1CCCCC1)c1ccccc1`, which growth is on record?
Answer: Its growth is -72.8% (active).

Question: With `O=C(O)c1ccc2c(c1)C(=O)c1ccccc1C2=O` as the compound, how does the growth read?
Answer: The growth was -2.97% (active).

Question: How did the growth turn out when `Oc1ccc(/C=N/NC(=S)Nc2ccccc2)nc1` was run?
Answer: The growth was -37.7% (active).

Question: Which growth does the source give for `C=C1C(=O)O[C@H]2[C@H]1CC/C(COC(=O)c1ccc(C#N)cc1)=C\CC[C@@]1(C)O[C@@H]21` here?
Answer: Its growth is -17.2% (active).

Question: How did the growth turn out when `O=S(=O)(c1ccc(OCCO)cc1)c1ccc(OCCO)cc1` was run?
Answer: Its growth is 101% (inactive).

Question: How did the growth turn out when `COc1cc(C2CC(c3ccc(C)cc3)=NN2C=O)ccc1Oc1ccnc2cc(Cl)ccc12` (centres undefined) was run?
Answer: The growth was 58.4% (inactive).

Question: `Nc1ccc(Br)cc1C(F)(F)F` was tested. Which growth did it give?
Answer: The growth was 110% (inactive).

Question: Which growth does the source give for `Cn1cc(-c2nc3c(F)cc4[nH]ncc4c3c3c2CCCC3)c(C(F)F)n1` here?
Answer: The growth was 52.9% (inactive).

Question: For `O=c1cc(-c2ccc3c(c2)OCCO3)oc2cc(Cl)ccc12`, which growth is on record?
Answer: Its growth is 66.4% (inactive).

Question: With `COc1cc(NC(N)=NCCC(C)(C)c2ccc(C(F)(F)F)cc2)ncc1C#N` as the compound, how does the growth read?
Answer: Its growth is -39.1% (active).

Question: How did the growth turn out when `O=C1/C(=C/c2ccccc2)SC(=S)N1CCc1ccc(O)cc1` was run?
Answer: Its growth is 73.9% (inactive).

Question: Which growth does the source give for `O=S(=O)(Oc1ccc(-c2cn3ccsc3n2)cc1)c1cccc(C(F)(F)F)c1` here?
Answer: Its growth is 92.9% (inactive).

Question: With `Cc1[nH]ccc2cc3nc4ccccc4c3cc12` as the compound, how does the growth read?
Answer: Its growth is 10.7% (inactive).
